Measurements: PubChem BioAssay AID651844 (Broad Institute, 2012)
Entries with a potency or affinity are not part of this list. Inconclusive results are not listed. The source made the active and inactive calls.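 The calls were made as follows: active = every test run shows a luminescence drop with half-maximal concentration at most twice the top tested dose; inconclusive = test runs disagree, weak flat response, or unreliable curve fit; inactive = the rest.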

Assay: NIH/3T3 fibroblast cytotoxicity, dose response, cytotoxicity control, cell-based, dry powder samples (AID 651844)
Settings: NIH/3T3 viability, CellTiter-Glo ATP luminescence, 90 h; series mostly up to 16 µM

| Structure (SMILES) | outcome |
| --- | --- |
| COc1ccc(CN(C)C[C@H]2Oc3c(NC(=O)c4ccncc4)cccc3C(=O)N([C@@H](C)CO)C[C@@H]2C)cc1 | inactive |
| CC(C)N1C[C@H](C)[C@@H](CN(C)C(=O)OC(C)(C)C)Oc2c(NC(=O)c3ccncc3)cccc2C1=O | inactive |
| CC(C)N(C)C(=O)c1cccc(NC(=O)c2ccncc2)c1OCCCN(C)C(=O)OC(C)(C)C | inactive |
| CCCn1ncc(CN(C)C[C@H]2Oc3c(NC(=O)c4ccncc4)cccc3C(=O)N(C(C)C)C[C@@H]2C)c1C | inactive |
| CC(C)N1C[C@H](C)[C@@H](CN(C)Cc2ccccc2)Oc2c(NC(=O)c3ccncc3)cccc2C1=O | inactive |
| C[C@@H]1CN([C@H](C)CO)C(=O)c2cccc(NC(=O)c3ccncc3)c2O[C@H]1CN(C)Cc1ccc2c(c1)OCO2 | inactive |
| CC(C)N1C[C@H](C)[C@@H](CN(C)C(=O)OC(C)(C)C)Oc2c(NC(=O)c3ccccc3)cccc2C1=O | inactive |
| C[C@@H]1CN([C@@H](C)CO)C(=O)c2cccc(NC(=O)c3ccncc3)c2O[C@H]1CN(C)Cc1ccncc1 | inactive |
| CC(C)N(C)C(=O)c1cccc(NC(=O)c2ccncc2)c1OCCCN(C)Cc1ccc(Cl)cc1 | inactive |
| C[C@H]1CN([C@@H](C)CO)C(=O)c2cccc(NC(=O)c3ccncc3)c2O[C@@H]1CN(C)Cc1ccc(C(F)(F)F)cc1 | inactive |
| CC(C)N1C[C@H](C)[C@@H](CN(C)C(=O)OC(C)(C)C)Oc2c(C(=O)O)cccc2C1=O | inactive |
| C[C@H]1CN([C@@H](C)CO)C(=O)c2cccc(NC(=O)c3ccncc3)c2O[C@@H]1CN(C)Cc1ccc(C(=O)O)cc1 | inactive |
